# Source: PubChem BioAssay (several laboratories)
# Sampled rows, rich in hits. Any-hit rate of the full collection: about 27%.
# Cav32 inh: inhibitors of human Cav3.2 T-type calcium channel. Cav3.2-expressing cells, Fluo-4 calcium fluorescence FDSS; hits give low values. B-score at 10 µM. 100,000 compounds, 4% hits. AID 449739;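 active = single-dose well whose peak fluorescence ratio is a statistical outlier from its plate by either plate-standardised score or position-corrected B-score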
# CYP2C9 inh: inhibitors of human CYP2C9; CYP2C9 Supersomes, luciferin-H conversion, luminescence; 96,000 compounds, 20% hits; P11712; inhibition, % at 5 µM;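 active = blocking of liver enzyme CYP2C9 beyond about 50% at 5 µM, limit read from the data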
# CYP2C9 act: CYP2C9 (human) activation; AID 1024; activation factor at 5 µM; P11712; 96,000 compounds, 1.4% hits; recombinant CYP2C9, luciferin-H conversion, luminescence; hits give high values; factor 1 = untreated enzyme, 0 = blocked;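 active = activation factor of 2 or more for CYP2C9 at a 5 µM dose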
# CYP2C19 act: cytochrome P450 2C19 (human) activation; P33261; recombinant CYP2C19, luciferin-H EGE luminescence; hits give high values; 0 = fully inhibited enzyme, 1 = untreated enzyme; activation factor at 5 µM; 96,000 tested, under 10 active; AID 1025;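 active = activation factor of at least 2 at 5 µM in the primary screen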
# Target sequence (P33261 whole entry, looked up): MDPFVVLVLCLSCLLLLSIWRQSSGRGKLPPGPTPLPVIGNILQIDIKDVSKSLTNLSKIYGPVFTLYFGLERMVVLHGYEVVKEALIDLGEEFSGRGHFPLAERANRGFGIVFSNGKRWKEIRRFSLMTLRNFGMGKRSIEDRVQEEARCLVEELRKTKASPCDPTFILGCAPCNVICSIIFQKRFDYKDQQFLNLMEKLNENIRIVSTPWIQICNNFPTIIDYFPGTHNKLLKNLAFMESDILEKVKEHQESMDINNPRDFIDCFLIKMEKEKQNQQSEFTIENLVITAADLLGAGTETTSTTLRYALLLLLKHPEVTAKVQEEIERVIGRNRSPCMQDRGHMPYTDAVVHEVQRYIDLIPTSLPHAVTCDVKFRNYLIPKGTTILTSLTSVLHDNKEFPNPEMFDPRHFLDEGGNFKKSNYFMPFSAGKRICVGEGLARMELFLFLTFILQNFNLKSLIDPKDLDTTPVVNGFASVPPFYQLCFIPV
# CYP2C19 inhib: human CYP2C19 inhibition; CYP2C19 Supersomes, luciferin-H EGE luminescence, 30 min; inhibition, % at 5 µM; 96,000 compounds, 21% hits; AID 778;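 active = CYP2C19 inhibition above a set limit at 5 µM in the primary screen, cut at about 50% in these data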
# A number is an active result; 0 = inactive; - = not tested or not shown.
SMILES,Cav32 inh,CYP2C9 inh,CYP2C9 act,CYP2C19 act,CYP2C19 inhib
COc1ccccc1C(c1nnnn1Cc1ccccc1)N1CCC(C(N)=O)CC1 (stereo not drawn),0,-,-,-,-
Cn1cccc1Cc1nnc(SCC(=O)NCC2CCCO2)n1-c1ccc(F)cc1 (stereo not drawn),0,0,0,0,0
COc1ccc(CSc2nnnn2Cc2ccccc2)cc1OC,0,75,0,0,89
CCCCC1CC1C(=O)Nc1ccc(OC)c(OC)c1 (stereo not drawn),0,59,0,0,92
COc1ccccc1N1CCN(CCc2n[nH]c(=S)n2-c2ccccc2)CC1,0,0,0,0,0
O=C(c1ccco1)N1CCN(c2ncnc3c2oc2ccccc23)CC1,0,0,0,0,62
COc1ccc(Cn2ccc(=O)c(Cc3c(Cl)cccc3Cl)c2C)cc1,0,0,0,0,76.8
CCOC(=O)C(C)c1n[nH]c(=O)c2ccccc12 (stereo not drawn),0,0,0,0,0
CC1(C)CC(NC(=O)c2cccc3ccccc23)CC(C)(C)N1,0,0,0,0,0
N#Cc1c(NC(=O)CSc2nc(-c3ccco3)cc(C(F)(F)F)n2)sc2c1CCCC2,0,0,0,0,0
COc1ccccc1Cn1c(=O)c2ccccc2n2c(SCc3csc(C)n3)nnc12,0,0,0,0,57.0
CCC(C)NC(=O)C1=C(C)C(=O)OC12CCC(C)CC2 (stereo not drawn),0,0,0,0,82.3
CC(C(=O)c1ccccc1)n1cnc2ccccc2c1=O (stereo not drawn),0,0,0,0,0
COc1ccccc1NC(=O)CSc1nnc(-c2ccoc2C)n1CC1CCCO1 (stereo not drawn),0,0,0,0,0
COC(=O)CNC(=O)C(C)NC(=O)CNC(=O)OCc1ccccc1 (stereo not drawn),0,0,0,-,-
Cc1ccc(C)c(N(CC(=O)NCc2ccc3c(c2)OCO3)C(=O)CCC(=O)Nc2ccccn2)c1,-,50,0,0,63
O=C(CN(Cc1ccc(F)cc1)C(=O)C1CSC(=O)C1)NC1CCCCC1 (stereo not drawn),0,0,0,0,0
O=C(NCc1cccnc1)Nc1cccc(NC(=O)NCc2cccnc2)c1,0,0,0,0,0
Cc1ccc(N2CC(C(=O)OCc3ccccc3)CC2=O)cc1 (stereo not drawn),0,0,0,0,0
CCn1c2ccccc2c2cc(NC(=O)CSc3nnc(-c4cccc(F)c4)o3)ccc21,0,70,0,0,91
CCc1c(C)nc2ncnn2c1N1CCCC(C(=O)Nc2cc(F)ccc2C)C1 (stereo not drawn),0,84.6,0,0,0
CCOC(=O)c1c(CN2CCCCC2)n(C)c2ccc(OC)c(S(=O)(=O)c3ccccc3)c12,0,0,0,0,0
C=CCN(CC(=O)NCc1ccccc1)C(=O)c1csnn1,0,0,0,0,72.7
CC(OC(=O)c1ccco1)C(=O)NCc1cccs1 (stereo not drawn),0,-,-,-,-
Cc1ccc(CNC(=O)c2ccc3c(=O)n4c(-c5ccc(C)cc5)csc4nc3c2)cc1,0,-,-,-,-
SMILES,Cav32 inh,CYP2C9 inh,CYP2C9 act,CYP2C19 act,CYP2C19 inhib
O=C(COc1ccc(S(=O)(=O)NC2CCCCC2)cc1)NCCC1=CCCCC1,0,-,-,-,-
C/C=C/Cn1c(SCc2ccc(Cl)cc2)nc2c1c(=O)[nH]c(=O)n2C,0,57.8,0,0,0
O=C(CN1C(=O)C2CC=CCC2C1=O)NCC1COc2ccccc2O1 (stereo not drawn),0,0,0,0,0
COc1cnc(NS(=O)(=O)c2ccc(N)cc2)nc1,0,-,-,-,-
Cc1cccc(C)c1OCCCCc1c(C)n[nH]c1C,0,70,0,0,60
CCn1c(COc2ccccc2C)nnc1SCC(=O)N1CCCCC1,0,0,0,0,0
COc1cccc(CNC(=O)C2CCCN(c3nc4ccccc4o3)C2)c1 (stereo not drawn),0,0,0,0,0
CNc1nc(SC)nc2ccsc12,0,0,2.3,0,0
O=C(COC(=O)c1cc(S(=O)(=O)N2CCOCC2)ccc1O)NCCc1ccccc1,0,83,0,0,0
Cc1ccc(-c2n[nH]c(=S)n2/N=C/C=C\c2ccccc2[N+](=O)[O-])cc1,-,0,0,0,0
NC(=O)CSc1nnc(COc2ccccc2)n1C1CCCCC1,-,56,0,0,80
O=C(COC(=O)c1ccc2c(c1)OCCO2)NCCC1=CCCCC1,0,0,0,0,0
Cc1ccccc1NC(=O)NC1(C(=O)NCCCN2CCOCC2)CCCCC1,0,-,-,-,-
O=C1CC(c2ccccc2)c2c(O)cc(O)cc2O1 (stereo not drawn),0,79,0,0,63
Cc1ccc(C(=O)Nc2cc(C)c(OCC(=O)N3CCOCC3)c(C)c2)cc1,0,78,0,0,0
CCCCOc1ccc(OCCNS(=O)(=O)N(C)C)cc1,0,0,0,0,54
Cc1cc(C)c(C(N)=O)c(NC(=O)Nc2ccccc2Cl)n1,0,0,0,0,0
CCCCNC1=C(Br)C(=O)CC(C)(C)C1,0,0,0,0,82.5
Cc1[nH]ccc(=O)c1OC1OC(CO)C(O)C(O)C1O (stereo not drawn),0,-,-,-,-
COC(=O)c1ccccc1NS(=O)(=O)c1ccc(F)cc1,0,-,-,-,-
N#Cc1nn(-c2ccccc2)nc1N1CCCCC1,-,51,0,0,0
Cc1ccnc(NCn2nnc3ccccc32)c1,0,0,0,0,0
CCOC(=O)c1cc2n(c1/N=C/N(C)C)-c1ccccc1C2=O,-3.9,61.9,0,0,0
O=C(NCCCn1ccnc1)c1cc2nc(-c3ccc(Br)cc3)cc(C(F)(F)F)n2n1,0,-,-,-,-
Oc1ccccc1N1CCN(c2ncccn2)CC1,0,86,0,0,84
SMILES,Cav32 inh,CYP2C9 inh,CYP2C9 act,CYP2C19 act,CYP2C19 inhib
COc1ccc(OC)c(C2CC(=O)N3CN(c4ccc(C)c(Cl)c4)CSC3=C2C#N)c1 (stereo not drawn),0,96.2,0,0,54.0
CN(C)c1nc(Nc2ccc(Cl)cc2)nc(OCC#N)n1,0,0,0,0,0
COc1ccc(C2C(C#N)=C(/N=C/N3CCN(C)CC3)OC3=C2C(=O)CC(C)(C)C3)cc1OC (stereo not drawn),0,0,0,0,0
CCOC(=O)c1[nH]c(C)c(C(=O)OCC)c1C,0,75.2,0,0,84.1
COc1ccc(NC(=O)CSc2nc3sc(C)c(C)c3c(=O)n2Cc2ccco2)cc1,0,79,0,0,62
COc1ccc(S(=O)(=O)N(CCc2ccccc2)CC(=O)N2CCOCC2)cc1,0,0,0,0,0
CC(=O)Nc1ccc(S(=O)(=O)N2CCN(c3ccccn3)CC2)cc1,0,0,0,0,0
CCOc1ccccc1N(C(=O)CNS(=O)(=O)c1ccccc1)C(CC)C(=O)NCc1ccco1 (stereo not drawn),0,0,0,0,0
COc1ccc(C(=O)N2CCC(C(=O)Nc3ccc4c(c3)OCCO4)CC2)cc1,0,0,0,0,0
